The list is not random: actives were taken first. Their share in the collection is about 3.6%.
BJeLR viability – BJeLR cell viability loss. BJeLR (HRASV12) viability, CellTiter-Glo ATP luminescence, 48 h. inhibition, % (no concentration beside the values). actives 0.17% (n = 300,000). AID 1554; in the data active means inhibition above about 50%; inconclusive means no clear call, values can overlap the other calls
Anthrax LF inh2 – anthrax lethal factor protease inhibition | P15917 | actives 0.12% (n = 360,000) | inhibition, % at 10 µM | AID 588501 | multiplex microsphere protease cleavage assay, LF; further: plate controls were buffer without enzyme for full effect and enzyme alone for no effect
Target sequence (P15917 whole entry, looked up): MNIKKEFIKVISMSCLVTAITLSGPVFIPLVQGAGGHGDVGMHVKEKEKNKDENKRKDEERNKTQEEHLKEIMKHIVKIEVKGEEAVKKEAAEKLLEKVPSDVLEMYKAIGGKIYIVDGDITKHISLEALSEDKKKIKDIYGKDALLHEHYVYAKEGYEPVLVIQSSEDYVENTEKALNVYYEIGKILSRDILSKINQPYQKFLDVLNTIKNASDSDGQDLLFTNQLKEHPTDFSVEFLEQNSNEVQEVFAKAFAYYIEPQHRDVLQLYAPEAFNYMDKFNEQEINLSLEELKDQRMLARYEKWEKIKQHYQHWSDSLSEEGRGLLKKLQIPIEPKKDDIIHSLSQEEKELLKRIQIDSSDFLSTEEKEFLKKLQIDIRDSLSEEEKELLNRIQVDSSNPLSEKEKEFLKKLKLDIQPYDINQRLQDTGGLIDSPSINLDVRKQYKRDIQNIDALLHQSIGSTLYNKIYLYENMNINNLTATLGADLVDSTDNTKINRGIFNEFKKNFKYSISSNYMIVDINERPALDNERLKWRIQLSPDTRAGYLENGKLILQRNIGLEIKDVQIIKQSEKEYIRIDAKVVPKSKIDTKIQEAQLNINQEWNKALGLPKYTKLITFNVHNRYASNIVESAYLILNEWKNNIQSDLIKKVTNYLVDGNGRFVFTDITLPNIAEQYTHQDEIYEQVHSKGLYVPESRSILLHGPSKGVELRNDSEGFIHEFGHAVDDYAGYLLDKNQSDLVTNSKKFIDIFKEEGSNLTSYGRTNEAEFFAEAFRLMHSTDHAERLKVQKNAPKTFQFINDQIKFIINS
BoNT-F LC inh – blocks Botulinum neurotoxin F light chain protease. inhibition, % at 10 µM. Multiplex microsphere protease cleavage assay, flow cytometry. actives 0.22% (n = 360,000); in the data active means inhibition above about 35%, passing the limit was not always enough; inconclusive means no clear call, values can overlap the other calls; further: plate controls were buffer without enzyme for full effect and enzyme alone for no effect
Autofluor counter – compound fluorescence in toxin protease inhibitor counterscreen; compound autofluorescence counterscreen, microsphere flow cytometry; hits give high values; fluorescence intensity (no concentration beside the values); actives 3.1% (n = 360,000); in the data active means fluorescence intensity above about 16000; inconclusive means no clear call, values can overlap the other calls
SARS 3CLpro inh – SARS-CoV 3CLpro protease inhibition. P0C6X7. recombinant SARS-CoV 3CLpro, quenched FRET peptide cleavage. inhibition, % at 6 µM. actives 0.14% (n = 290,000). AID 1706; in the data active means inhibition above about 12%
BoNT-A LC inh2 – BoNT A light chain protease inhibition | multiplex microsphere protease substrate cleavage, flow cytometry | inhibition, % at 10 µM | actives 0.17% (n = 360,000); further: plate controls were buffer without enzyme for full effect and enzyme alone for no effect
* marks the source's active call; other numbers are inactive results; u = inconclusive; x = no result given. Unless noted, no stated cut-off is given here; in the data, active means inhibition above about 30%; inconclusive means no clear call, values can overlap the other calls; inactive means below that.

SMILES	BJeLR viability	Anthrax LF inh2	BoNT-F LC inh	Autofluor counter	SARS 3CLpro inh	BoNT-A LC inh2
CCOc1ccccc1N=Cc1c(O)n(C)c(=O)n(C)c1=O	19	-18	-22	4297	1	-2
CNc1nc(SCc2ccccc2)nc(N2CCOCC2)n1	6	-3	-9	11491	-1	-1
Cc1ccc(S(=O)(=O)N2CCCCC2C(=O)O)cc1 (configuration not stated)	-1	2	-4	3393	-3	0
Cc1c(NC(=O)c2cc(-c3ccc4c(c3)OCO4)on2)c(=O)n(-c2ccccc2)n1C	-4	2	-8	9741	1	-1
CC(C)NC(=O)C1CCN(C(=O)C(C(=O)c2ccccc2)n2cc(Cl)ccc2=O)CC1 (configuration not stated)	4	0	-3	23513*	-4	0
CCOC(=O)c1c(C)c(C(=O)Nc2ccccc2)c(C)n1CC	-1	0	8	9794	5	0
COc1cccc(-c2ncc3ccccc3c2COC(=O)c2cccc(Br)c2)c1	x	-10	-1	4128	x	0
Cc1ccc(-c2noc(CCCC(=O)NCC3CCCO3)n2)cc1 (configuration not stated)	4	2	8	4915	-5	2
CCOC(=O)C(C#N)(Cc1ccc2ccccc2n1)Cc1ccc2ccccc2n1	x	-1	-3	3517	x	-1
CC1CCc2cc(F)ccc2N1C(=O)CSc1nnc(-c2cccs2)n1C (configuration not stated)	0	-3	-3	23587*	-1	u
COc1ccc(-n2cccc2C=O)cc1	-2	-1	-5	2784	1	-1
Cc1cc(Cl)ccc1Oc1nc(-c2ccc(F)cc2)ccc1C#N	6	-1	0	22004*	-1	u
O=C1c2ccccc2S(=O)(=O)N1CC(O)COc1ccc(Cl)cc1 (configuration not stated)	-3	-2	0	3635	-2	1
CCC(c1nnc(SCC(=O)Nc2cccnc2Cl)n1-c1ccccc1)N(C)C (configuration not stated)	3	0	4	2544	-4	0
CCN1CCN(CC(=O)c2c[nH]c3ccc(C)cc23)CC1	3	-2	-10	9143	-4	-1
CCOC(=O)c1sc(NC(=O)CSc2n[nH]c(-c3ccc(Cl)cc3Cl)n2)c(C#N)c1C	5	0	-2	23279*	-1	u
Cc1[nH]c2ccccc2c1/C=C(\C#N)C(=O)NCc1ccccc1	-11	7	-25	11132	1	53*
COC(=O)c1ccc(CSc2nc(N)cc(N)n2)cc1	-5	-3	0	23371*	1	0
O=C(O)C1CCCCC1C(=O)Nc1cccc2ccccc12 (configuration not stated)	0	-6	6	20285*	3	6
O=C(CNc1ccccc1)N/N=C/c1ccc([N+](=O)[O-])o1	-12	-1	-7	24670*	3	-3
c1csc(CNCCN2CCOCC2)c1	-1	-2	0	16263*	-1	0
NC(=O)c1ccc(OCC(F)(F)F)nc1	6	-12	u	3437	-3	u
CCOC(=O)c1nnn(-c2nonc2N)c1-c1ccccc1	4	-1	1	23505*	0	0
COc1ccc(NC(=O)C2CCCN(S(C)(=O)=O)C2)cc1OC (configuration not stated)	-1	0	u	3846	2	2
C=CC(=O)NC(NC(=O)C=C)c1ccc(Br)cc1	0	0	-4	21256*	-3	u
SMILES	BJeLR viability	Anthrax LF inh2	BoNT-F LC inh	Autofluor counter	SARS 3CLpro inh	BoNT-A LC inh2
CN(C)c1ccc(/C=C/c2cc[n+](C)c3ccccc23)cc1	x	u	u	3861	-4	u
O=c1c(Cc2ccc(F)cc2)c(O)ccn1CCCN1CCOCC1	1	1	1	4545	-2	0
CCCCOc1ccc(-c2nc(SCC(N)=O)n[nH]2)cc1	4	-4	-1	20074*	6	0
O=C(c1nc2ccc(Cl)cn2c1CN1CCC[C@H]1CO)N1CCc2ccccc2C1	x	-1	12	3382	x	1
COC(=O)Cn1c(=O)c(C(=O)CCl)c(N)n(Cc2ccccc2)c1=O	41	-10	3	3963	2	-1
CCOc1ccccc1C(=O)NC(C)c1ccc2c(c1)OCO2 (configuration not stated)	19	1	2	18046*	-1	5
CCc1ccc(C(O)c2ncc(-c3ccccc3C(F)(F)F)[nH]2)cc1 (configuration not stated)	x	0	-7	3790	x	0
Cc1ccc(C)c(/C(O)=C2\C(=O)C(=O)N(CCCn3ccnc3)C2c2cccnc2)c1 (configuration not stated)	-9	0	9	3712	3	0
C[C@@H]1O[C@@H](O[C@H]2C[C@@H](O)[C@]3(CO)[C@H]4[C@H](O)C[C@]5(C)[C@@H](C6COC(=O)C6)CC[C@]5(O)[C@@H]4CC[C@]3(O)C2)[C@H](O)[C@H](O)[C@H]1O (some centres not stated)	71*	-4	-16	5533	-1	0
Cc1oc(-c2ccc(Cl)cc2)nc1CN1CCCC(C(=O)NCc2ccccn2)C1 (configuration not stated)	2	-2	1	22724*	4	0
CC(=O)Nc1ccc(S(=O)(=O)N2CCN(c3cc4c(cc3[N+](=O)[O-])n(C)c(=O)n4C)CC2)cc1	7	-8	7	21248*	-1	7
COc1ccc2[nH]c(=O)c(C(c3nnnn3C3CCCC3)N(C)C3CCCCC3)cc2c1 (configuration not stated)	-3	-3	-4	24246*	4	u
COc1ccc(N(CC(=O)Nc2cccc(C)c2C)S(=O)(=O)c2c(C)[nH]c(=O)[nH]c2=O)cc1	-6	-5	-2	4166	3	0
COc1cc(C2=NOC(C(=O)Nc3ccc(C)cc3)C2)cc(OC)c1OC (configuration not stated)	-5	-2	1	19324*	4	2
CCOC(=O)/C(=N\Nc1ccccc1Cl)N1CCN(c2ccccc2OC)CC1	3	-5	-3	4268	3	-1
COCc1nnc(NC(=O)c2ccc(NC(=O)C(C)C)cc2)s1	-7	-2	-3	23228*	-3	-2
CCCCCC/C=C/c1ccc(OC)c([C@H]2[C@H]3C=CC[C@@H](C)[C@@H]3C(=O)N2Cc2ccccc2)c1	5	0	1	3058	x	0
C=CCCCOc1ccc(C(=O)O)cc1	x	-2	-2	21372*	0	-3
CCc1ccc(CCC(=O)N2CCN(S(=O)(=O)c3ccc(Br)cc3)CC2)cc1	x	-5	-6	2981	x	-1
CCCCCCC/C=N/Nc1nnc(Cc2ccccc2)c(=O)[nH]1	4	-22	u	4260	-5	-5
Nc1nncn1C(=O)c1c(Cl)cccc1Cl	-5	1	3	17890*	-2	5
CCCNS(=O)(=O)c1ccc(OCC(=O)NCCC2=CCCCC2)cc1	0	-1	-6	25068*	0	-3
CN(CC(=O)NCc1ccccc1)S(=O)(=O)c1ccc2c(c1)CCC(=O)N2	-6	-2	4	3905	2	0
COc1ccc(CN(C(=O)CN2C(=O)COc3ccccc32)C2CCCC2)c(OC)c1	-1	2	3	21877*	4	2
COc1ccc(-c2nc(SCC(=O)Nc3cc(C)on3)n[nH]2)cc1	-1	-3	-12	2819	-9	0
CC1CCCCN1CCNC(=O)C1CCN(S(=O)(=O)c2cccc3cccnc23)CC1 (configuration not stated)	1	-3	-11	17441*	3	-4

Screening results (PubChem)
